Laboratory results taken from PubChem BioAssay (EPA / NIEHS).
Results filed as inconclusive are left out. Active and inactive are the calls of the source. The calls were made as follows, unless noted: active = hit-call score of the fitted dose curve at least 0.9, where 1 is the maximum; inactive = score below 0.9.

Key:
[1] = target: Nuclear receptor subfamily 4 group A member 2 (Homo sapiens) (UniProt P43354); assay: ATG_NURR1_TRANS: Attagene TRANS-FACTORIAL HepG2 Assay for human Nuclear Receptor Related Protein 1 (NURR1) (AID 2282985; active = hit-call score of the fitted dose curve at least 0.9, where 1 is the maximum); conditions: HepG2 Attagene TRANS reporter, mRNA readout
Chain of Nuclear receptor subfamily 4 group A member 2 (Homo sapiens) (P43354 whole entry, looked up, the tested form may be a part): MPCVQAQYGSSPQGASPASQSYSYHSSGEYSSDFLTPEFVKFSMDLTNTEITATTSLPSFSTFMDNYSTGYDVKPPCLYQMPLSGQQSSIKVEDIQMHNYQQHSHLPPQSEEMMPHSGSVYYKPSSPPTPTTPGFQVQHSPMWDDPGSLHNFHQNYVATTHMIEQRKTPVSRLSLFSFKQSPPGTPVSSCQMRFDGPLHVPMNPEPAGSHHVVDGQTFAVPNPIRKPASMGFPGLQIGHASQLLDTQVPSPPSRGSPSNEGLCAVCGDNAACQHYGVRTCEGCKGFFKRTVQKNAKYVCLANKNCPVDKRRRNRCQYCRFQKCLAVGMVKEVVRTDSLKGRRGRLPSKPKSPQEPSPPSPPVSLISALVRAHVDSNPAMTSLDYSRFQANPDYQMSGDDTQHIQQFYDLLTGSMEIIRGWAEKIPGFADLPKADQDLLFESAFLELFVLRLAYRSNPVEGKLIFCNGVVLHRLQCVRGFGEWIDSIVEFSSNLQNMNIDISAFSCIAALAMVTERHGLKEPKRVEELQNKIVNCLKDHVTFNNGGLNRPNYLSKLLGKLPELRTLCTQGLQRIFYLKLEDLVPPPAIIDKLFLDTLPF
Method in brief: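 Chimeric NR-Gal4 fusion activity measured in HepG2 after 24 h treatment. Reporter transcripts detected by RT-PCR and capillary electrophoresis fluorescence; positive-direction curve fitting against DMSO.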

[2] = target: human Phosphodiesterase 10 (PDE10), PDE10A (gene 10846) (UniProt Q9Y233); assay: NVS_ENZ_hPDE10: NovaScreen (NVS) Enzymatic Assay for human Phosphodiesterase 10 (PDE10) (AID 2283195; active = hit-call score of the fitted dose curve at least 0.9, where 1 is the maximum)
Chain of human Phosphodiesterase 10 (PDE10), PDE10A (gene 10846) (Q9Y233 whole entry, looked up): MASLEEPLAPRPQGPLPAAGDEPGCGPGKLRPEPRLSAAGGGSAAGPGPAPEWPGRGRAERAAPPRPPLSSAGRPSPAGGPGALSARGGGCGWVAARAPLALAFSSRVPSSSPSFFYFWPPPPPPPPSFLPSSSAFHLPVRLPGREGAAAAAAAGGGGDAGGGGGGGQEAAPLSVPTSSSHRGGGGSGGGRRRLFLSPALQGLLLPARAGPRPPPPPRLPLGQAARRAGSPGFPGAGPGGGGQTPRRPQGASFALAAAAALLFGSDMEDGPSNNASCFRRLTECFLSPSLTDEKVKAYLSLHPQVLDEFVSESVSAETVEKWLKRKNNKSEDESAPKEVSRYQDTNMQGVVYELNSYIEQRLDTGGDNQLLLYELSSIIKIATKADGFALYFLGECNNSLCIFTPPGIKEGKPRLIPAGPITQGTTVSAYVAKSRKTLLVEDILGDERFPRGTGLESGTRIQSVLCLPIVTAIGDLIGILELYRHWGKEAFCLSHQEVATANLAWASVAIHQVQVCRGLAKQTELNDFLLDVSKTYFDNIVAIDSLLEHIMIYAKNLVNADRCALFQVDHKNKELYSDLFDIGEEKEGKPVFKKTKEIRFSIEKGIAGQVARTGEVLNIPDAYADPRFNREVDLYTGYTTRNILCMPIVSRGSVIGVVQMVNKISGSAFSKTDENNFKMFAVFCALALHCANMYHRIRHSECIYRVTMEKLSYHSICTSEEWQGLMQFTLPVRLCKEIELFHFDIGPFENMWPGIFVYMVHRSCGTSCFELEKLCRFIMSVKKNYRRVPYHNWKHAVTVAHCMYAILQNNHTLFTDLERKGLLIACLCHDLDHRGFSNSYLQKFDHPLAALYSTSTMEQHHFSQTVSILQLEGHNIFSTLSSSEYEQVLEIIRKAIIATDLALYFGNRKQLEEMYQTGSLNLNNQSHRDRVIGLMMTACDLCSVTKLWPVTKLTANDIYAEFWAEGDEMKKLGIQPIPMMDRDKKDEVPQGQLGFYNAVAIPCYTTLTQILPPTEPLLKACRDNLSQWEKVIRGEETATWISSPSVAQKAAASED
Method in brief: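 Readout is fluorescence intensity following electrophoretic mobility-shift separation, 1 h after dosing of isolated PDE10A protein. Hits meeting a preset threshold at 25 uM went to concentration series (max 50 uM), analysed relative to DMSO.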

[3] = target: human Retinoic Acid Receptor gamma (RARg), RARG (gene 5916) (UniProt P13631); assay: ATG_RARg_TRANS: Attagene TRANS-FACTORIAL HepG2 Assay for human Retinoic Acid Receptor gamma (RARg) (AID 2283009; active = hit-call score of the fitted dose curve at least 0.9, where 1 is the maximum;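 as to AC50: AC50 is for reporter induction above DMSO meaning RARg activation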)
Chain of human Retinoic Acid Receptor gamma (RARg), RARG (gene 5916) (P13631 whole entry, looked up, the tested form may be a part): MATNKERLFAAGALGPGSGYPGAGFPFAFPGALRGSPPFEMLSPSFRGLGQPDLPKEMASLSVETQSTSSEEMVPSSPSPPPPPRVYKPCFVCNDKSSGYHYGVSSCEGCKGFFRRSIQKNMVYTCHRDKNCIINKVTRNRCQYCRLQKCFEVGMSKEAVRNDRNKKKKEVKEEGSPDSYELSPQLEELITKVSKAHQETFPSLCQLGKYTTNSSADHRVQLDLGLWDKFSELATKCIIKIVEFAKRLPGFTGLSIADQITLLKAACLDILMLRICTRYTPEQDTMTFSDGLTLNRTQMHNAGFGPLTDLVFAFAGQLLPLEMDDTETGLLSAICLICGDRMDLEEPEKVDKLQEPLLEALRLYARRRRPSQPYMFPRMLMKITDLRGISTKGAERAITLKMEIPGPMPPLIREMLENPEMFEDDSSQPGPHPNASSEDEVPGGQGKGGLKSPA
Method in brief: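 TRANS format measured activity of exogenous NR-GAL4 fusion (RARg) in transfected HepG2 liver cells after 24 h dosing. Induced reporter RNA was detected by RT-PCR/capillary electrophoresis fluorescence, analysed in the positive direction against DMSO.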

[4] = CCTE_Shafer_MEA_dev_firing_rate_mean: CCTE's Neural Network Formation Assay for Mean Firing Rate, Shafer Lab (AID 2284031);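 as to AC50: curve fitted for loss of firing so AC50 reflects decreased mean firing rate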
Method in brief: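 Steps: seed rat cortical cells (1.5 x 10^5/well) with laminin on PEI-coated MEA; dose day 0; record DIV 5/7/9/12, full media and compound exchange after DIV 5 and 9 recordings; compute well-mean firing rate AUC.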

[5] = CCTE_Shafer_MEA_dev_per_burst_spike_percent: CCTE's Neural Network Formation Assay for Percent of Spikes in a Burst, Shafer Lab (AID 2284032);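 as to AC50: fitted as a decrease in burst spike percentage below DMSO baseline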
Method in brief: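 Value is trapezoidal AUC over recordings on days 5, 7, 9 and 12 of the well-mean fraction of spikes falling in single-electrode bursts; rat cortical cultures exposed continuously from plating, treatment renewed DIV 5 and 9, fitted downward against DMSO.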

[6] = CCTE_Shafer_MEA_dev_active_electrodes_number: CCTE's Neural Network Formation Assay for Number of Active Electrodes, Shafer Lab (AID 2284040; active = hit-call score of the fitted dose curve at least 0.9, where 1 is the maximum;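 as to AC50: potency for loss of active electrodes versus DMSO so lower counts are hits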)
Method in brief: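 Counts electrodes per well firing at least 5 spikes/min, recorded on days 5, 7, 9 and 12 in rat cortical cultures dosed continuously from plating (treatment refreshed DIV 5, 9). Value is the area under the curve over recordings, fitted downward relative to DMSO.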

[7] = CCTE_Shafer_MEA_dev_burst_rate: CCTE's Neural Network Formation Assay for Burst Rate, Shafer Lab (AID 2284042);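 as to AC50: potency for loss of burst rate below DMSO control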
Method in brief: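 Primary rat cortical neurons on PEI-coated 48-well MEA plates (laminin added with cells at plating) (16 electrodes/well), exposed from plating to day 12, dosing renewed at DIV 5 and 9. Burst rate averaged over active electrodes, recorded DIV 5, 7, 9, 12, summarized as AUC; loss versus DMSO.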

[8] = CCTE_Shafer_MEA_dev_bursting_electrodes_number: CCTE's Neural Network Formation Assay for Number of Bursting Electrodes, Shafer Lab (AID 2284043; active = hit-call score of the fitted dose curve at least 0.9, where 1 is the maximum;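 as to AC50: potency is for loss of bursting electrodes relative to DMSO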)
Method in brief: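 Counted: electrodes with burst rate ≥1 per 2 min in each well. Cells: primary rat cortex, 1.5 x 10^5/well, on 16-electrode MEA wells. Exposure: DIV 0–12, compound renewed DIV 5 and 9. Recording days 5, 7, 9, 12; AUC vs DMSO baseline.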

[9] = CCTE_Shafer_MEA_dev_per_burst_interspike_interval: CCTE's Neural Network Formation Assay for Burst Interspike Interval, Shafer Lab (AID 2284044);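 as to AC50: potency for a decrease of within-burst interspike interval below DMSO level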
Method in brief: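 Spontaneous activity of maturing rat cortical networks is recorded on DIV 5, 7, 9 and 12 under chronic compound exposure beginning at plating. Endpoint: burst interspike interval well-mean, collapsed into trapezoidal AUC and fitted in the negative direction relative to DMSO.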

[10] = CCTE_Shafer_MEA_dev_burst_duration_mean: CCTE's Neural Network Formation Assay for Mean Burst Duration, Shafer Lab (AID 2284045);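 as to AC50: curve fitted for loss meaning shorter burst duration than DMSO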
Method in brief: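 Network-formation assay in primary rat cortical neurons; treatment spans twelve days of development. Mean burst duration per well is integrated by trapezoidal AUC and fitted in the loss-of-signal direction against DMSO baseline.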

[11] = CCTE_Shafer_MEA_dev_interburst_interval_mean: CCTE's Neural Network Formation Assay for Mean Interburst Interval, Shafer Lab (AID 2284046);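 also: well-mean interburst interval of bursting electrodes as AUC over four recording days; curve fitted for decrease in interburst interval relative to DMSO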
Method in brief: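 Recordings on days 5, 7, 9 and 12 give well-mean interburst interval across actively bursting electrodes, summarized as area under the curve. Cultures: rat cortical neurons, continuous exposure from day 0, compound renewed at feeds; decrease analyzed versus DMSO.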

[12] = CCTE_Shafer_MEA_dev_inter_network_spike_interval_mean: CCTE's Neural Network Formation Assay for Mean Inter-network Spike Interval, Shafer Lab (AID 2284047);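 as to AC50: potency for a decrease in mean inter-network spike interval below DMSO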
Method in brief: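 Primary rat cortical neurons on 16-electrode MEA wells, exposed from plating day 0 through DIV 12, compound renewed at DIV 5 and 9 media changes. Mean interval between network-spike peaks recorded DIV 5, 7, 9, 12; collapsed as trapezoidal AUC, fitted downward versus DMSO.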

[13] = CCTE_Shafer_MEA_dev_network_spike_number: CCTE's Neural Network Formation Assay for Number of Network Spikes, Shafer Lab (AID 2284048);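 also: synchronized bursts across electrodes counted on days 5 7 9 12 and integrated as AUC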;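 as to AC50: fit as a loss of signal meaning fewer network spikes than DMSO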
Method in brief: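 Extracellular recordings from 16-electrode wells track network formation in rat cortical cultures under continuous treatment from plating. The endpoint is network spike number, expressed as AUC across DIV 5–12 relative to DMSO vehicle.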

[14] = CCTE_Shafer_MEA_dev_spike_duration_mean: CCTE's Neural Network Formation Assay for Mean Spike Duration, Shafer Lab (AID 2284051);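 also: mean network spike duration pooled as area under curve over DIV 5 to 12 recordings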;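 as to AC50: potency for a decrease in mean network spike duration versus DMSO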
Method in brief: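 Primary rat cortical neurons on 16-electrode MEA wells (PEI-coated, laminin in plating drop), exposed from plating through DIV 12 with compound renewed at DIV 5 and 9. Mean network-spike duration recorded DIV 5, 7, 9, 12; trapezoidal AUC across days, DMSO baseline.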

[15] = CCTE_Shafer_MEA_dev_network_spike_duration_std: CCTE's Neural Network Formation Assay for Standard Deviation of Network Spike Duration, Shafer Lab (AID 2284052);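 also: area under curve of spike duration SD across recording days 5 to 12; hits are decreases in network spike duration SD versus DMSO vehicle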
Method in brief: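 Primary rat cortical neurons on PEI-coated 16-electrode MEA wells, exposed from plating day 0 through day 12 with compound renewed at DIV 5 and 9. Network spike duration SD recorded on days 5, 7, 9, 12, collapsed as trapezoidal AUC; loss-of-signal fit versus DMSO.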

[16] = CCTE_Shafer_MEA_dev_per_network_spike_spike_number_mean: CCTE's Neural Network Formation Assay for Mean Number of Spikes in a Network Spike, Shafer Lab (AID 2284053)
Method in brief: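 Primary rat cortical neurons on 48-well, 16-electrode MEA plates were exposed from plating to DIV 12, with dosing renewed on DIV 5 and 9. Spikes per network spike (0.05 s peak window) were recorded on DIV 5, 7, 9 and 12 and collapsed as trapezoidal AUC versus DMSO.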

[17] = CCTE_Shafer_MEA_dev_per_network_spike_spike_percent: CCTE's Neural Network Formation Assay for Percent of Spikes in a Network Spike, Shafer Lab (AID 2284054)
Method in brief: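 Developing networks of rat cortical neurons are dosed at day 0 and recorded extracellularly four times up to day 12. The endpoint is the area under the curve of percent spikes in network spikes, fitted in the negative direction relative to DMSO.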

[18] = CCTE_Shafer_MEA_dev_LDH: CCTE's Lactate Dehydrogenase Assay for Cytotoxicity in the Neural Network Formation Assay, Shafer Lab (AID 2284068; active = hit-call score of the fitted dose curve at least 0.9, where 1 is the maximum;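 also: exposure for twelve days from plating with re-dosing on DIV 5 and 9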)
Method in brief: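 Primary rat cortical neurons were plated on PEI/laminin MEA plates and exposed from day 0 for twelve days, with compound renewed at DIV 5 and 9. Cytotoxicity was determined by spectrophotometric LDH assay relative to DMSO.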

[19] = CCTE_Shafer_MEA_dev_AB: CCTE's Alamar Blue Assay for Cytotoxicity in the Neural Network Formation Assay, Shafer Lab (AID 2284083; active = hit-call score of the fitted dose curve at least 0.9, where 1 is the maximum;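 also: twelve days of exposure from plating with re-dosing on DIV 5 and 9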)
Method in brief: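 Primary rat cortical neurons on PEI-coated 48-well MEA plates, 1.5 x 10^5 cells/well in laminin drop; compound exposure from day 0 of plating for twelve days, renewed at medium changes on DIV 5 and 9. Viability read as resazurin reduction by fluorescence, relative to DMSO.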

[20] = CCTE_Shafer_MEA_dev_mutual_information_norm: CCTE's Neural Network Formation Assay for Mutual Information Normalization, Shafer Lab (AID 2284091);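 as to AC50: mutual information between electrodes summarised as area under curve across four recording days; potency is for a decrease in mutual information relative to DMSO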
Method in brief: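 Exposure of primary rat cortical neurons began at plating and ran to DIV 12, with full media and treatment renewal after DIV 5 and 9 recordings. Mutual information AUC (DIV 5–12) was analysed for loss versus DMSO.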

## OCCOCCOCCOCCOCCO
[1]
  outcome: inactive

## Oc1ccc(Cl)cc1C1CCCC1
[1]
  AC50: 8.65 µM (active)

## CC(C)CC(=O)CC(C)CC(C)C (stereo not given)
[2]
  outcome: inactive

## C[N+](C)(C)CC(=O)[O-]
[2]
  outcome: inactive

## O=C(Oc1ccccc1)c1ccccc1
[3]
  outcome: inactive

## c1ccc(CNc2ncnc3nc[nH]c23)cc1
[3]
  outcome: inactive

## CCCCCCCCCCCCCCCCCC[N+](C)(C)C
[3]
  AC50: 34.4 µM (active)
[2]
  AC50: 1.71 µM (active)

## NC(N)=Nc1nc(CSCCC(N)=NS(N)(=O)=O)cs1
[4]
  outcome: inactive
[5]
  outcome: inactive
[6]
  outcome: inactive
[7]
  outcome: inactive
[8]
  outcome: inactive
[9]
  outcome: inactive
[10]
  outcome: inactive
[11]
  outcome: inactive
[12]
  outcome: inactive
[13]
  outcome: inactive
[14]
  outcome: inactive
[15]
  outcome: inactive
[16]
  outcome: inactive
[17]
  outcome: inactive
[18]
  outcome: inactive
[19]
  outcome: inactive
[20]
  outcome: inactive

## CCO[Si](CCCN)(OCC)OCC
[1]
  outcome: inactive

## COc1ccc2cc3[n+](cc2c1OC)CCc1cc2c(cc1-3)OCO2
[4]
  AC50: 0.106 µM (active)
[5]
  AC50: 0.145 µM (active)
[6]
  AC50: 0.161 µM (active)
[7]
  AC50: 0.0928 µM (active)
[8]
  AC50: 0.13 µM (active)
[9]
  AC50: 0.381 µM (active)
[10]
  AC50: 0.291 µM (active)
[11]
  AC50: 0.287 µM (active)
[12]
  AC50: 0.236 µM (active)
[13]
  AC50: 0.0798 µM (active)
[14]
  AC50: 0.13 µM (active)
[15]
  AC50: 0.0974 µM (active)
[16]
  AC50: 0.109 µM (active)
[17]
  AC50: 0.117 µM (active)
[18]
  AC50: 0.0881 µM (active)
[19]
  AC50: 0.45 µM (active)
[20]
  AC50: 0.0926 µM (active)

## CNCCC(Oc1ccc(C(F)(F)F)cc1)c1ccccc1 (stereo not given)
[4]
  AC50: 1.87 µM (active)
[5]
  AC50: 4.19 µM (active)
[6]
  AC50: 2.55 µM (active)
[7]
  AC50: 2.77 µM (active)
[8]
  AC50: 1.79 µM (active)
[9]
  AC50: 3.14 µM (active)
[10]
  AC50: 2.81 µM (active)
[11]
  AC50: 4.18 µM (active)
[12]
  AC50: 1.4 µM (active)
[13]
  outcome: inactive
[14]
  AC50: 1.88 µM (active)
[15]
  AC50: 2.01 µM (active)
[16]
  AC50: 1.07 µM (active)
[17]
  AC50: 7.65 µM (active)
[18]
  AC50: 2.08 µM (active)
[19]
  AC50: 5 µM (active)
[20]
  AC50: 2.58 µM (active)
